# Compound activity as filed in PubChem.
# Compounds with a hit are over-represented: about 2.1% of the library has one in this group of screens.
# TDP-43 yeast inh: qHTS of TDP-43 Inhibitors. 410,000 tested, 1.8% active. Potency, µM (titrated, usually from 46.1 µM), inactives show at the highest dose growth rescue (activation), usual class: activators. TDP-43 expressing yeast growth rescue, BacTiter-Glo, 24 h; also: % of control where 0% means no effect; nearly all actives have a fitted effect of over 50% in size
#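 In this qHTS, compounds that restore growth of yeast expressing TDP-43 appear as activators. Cells (OD600=0.02, galactose medium, raffinose-pregrown) are incubated with compound 24 hr at 30 deg C and growth is quantified by BacTiter-Glo.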
# Abeta rescue: qHTS for compounds that reverse cellular toxicity of Amyloid beta (A-beta) peptide in yeast: Primary Screen. 410,000 tested, 0.063% active. yeast expressing A-beta42, growth rescue, OD600, 48 h; response scale: 0% DMSO, 100% iron-clioquinol control. Potency, µM (doses to about 46.1 µM), hits mostly activators; also: nearly all actives have a fitted effect of over 55% in size
#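 Yeast growth medium received pinned compounds, then yeast cells expressing toxic A-beta were added; plates incubated at 30 C for 48 hr. Growth read as absorbance at 600 nm, normalized to DMSO and equimolar FeCl3 plus clioquinol controls.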
# aSyn rescue: qHTS of alpha-syn Inhibitors; Yeast expressing alpha-synuclein, growth rescue, BacTiter-Glo, 24 h; Potency, µM (highest dose often 46.1 µM), for inactives: at the top dose growth rescue (activation), usual class: activators; 370,000 tested, 0.14% active; also: % of control where 0% means no effect; nearly all actives have a fitted effect of over 65% in size
#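 Rescue of yeast growth: cells expressing toxic alpha-synuclein, induced in galactose at OD600 0.02, incubated with compound 24 h at 30 C. ATP luminescence quantified growth; inhibitors of toxicity appear as activators.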
# FUS suppressor: qHTS for Suppressors of FUS Proteinopathy: Primary screen using FUS-linked yeast assay; S. cerevisiae FUS-expressing, growth rescue, OD600, 24 h; 390,000 tested, 0.24% active; Potency, µM (top dose mostly 76.6 µM), hits mostly activators;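 also: plate controls were DMSO vehicle for no effect and reference control for full effect; nearly all actives have a fitted effect of over 55% in size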
#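 Galactose (2%) drives FUS expression in yeast precultured in raffinose; seeding density OD 0.005. Test compounds incubated 24hr at 30C and 99% humidity before absorbance at 600 nm was measured.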
# * hit, by the source's call; i = inactive; ? = inconclusive; / = no result shown; [ ] = another dose, or the depositor's remark. Calls follow the shape of the dose curve; as a rule, active = well fitted curve in the direction sought with a large enough effect; inconclusive = small, poorly fitted or top-dose-only effect, or another doubt; inactive = no such curve, though single readings can be large; an effect the other way counts as inactive or inconclusive. Potency is read from the fitted curve at half-maximal effect.
SMILES,TDP-43 yeast inh,Abeta rescue,aSyn rescue,FUS suppressor
Cc1cc(SCC(=O)NC(=O)NCc2ccco2)nc2c(C)cccc12,-9%,i,11µM*,?
CCOc1ccc(/C=N/NC(=S)NC2CC3C=CC2C3)cc1 (stereo unspecified),16%,7.9µM*,-10%,i
Cc1nc(CSc2nnc(Nc3cccc(C)c3C)s2)cs1,7.9µM*,i,28%,/
CCc1ccc(S(=O)(=O)c2cnc3ccc(OC)cc3c2N2CCCC(C)C2)cc1 (stereo unspecified),-9%,i,/,?
COc1ccc2c(c1)C/C(=C\c1ccc(N(C)C)cc1)C2=O,/,/,-9%,/
Cc1ccccc1N(C)S(=O)(=O)c1nnc(NC(=O)c2ccccc2F)s1,13µM*,i,3%,i
O=C1[C@@H]2C(c3ccccc3Cl)=NO[C@@H]2C(=O)N1Cc1ccccc1,14µM*,?,2%,i
CCOc1cccc2sc(N3CCN(C(=O)c4ccc5c(c4)CCCC5)CC3)nc12,12%,i,/,?
Cc1ccc(OCC(=O)Nc2ccc(F)cc2)c([N+](=O)[O-])n1,10%[9.22 µM],i,7%,i
O=[N+]([O-])c1cccc(S(=O)(=O)N2CCN(c3nc(-c4cccs4)nc4ccccc34)CC2)c1,/,/,-11%,/
COc1ccc(CNC(=O)c2cnc(N3CCCC3)nc2C)cc1,?,i,/,i
COc1cccc(NC(=O)c2ccc(-c3nc(COc4ccccc4)c(C)o3)cc2)c1,-11%,i,/,i
CCN(CC)C(=O)CC[C@H]1CC[C@]2(CCCN(Cc3cccnc3)C2)O1,/,/,/,i
CCc1ccccc1N1CSC2=C(C#N)C(c3cc(OC)c(OC)cc3OC)CC(=O)N2C1 (stereo unspecified),0.032µM*,i,-6%,?
Cc1cc(C)nc(SCC2COc3ccccc3O2)n1 (stereo unspecified),14µM*,i,9%,i
Cc1cc2ncn(/N=C/c3ccc([N+](=O)[O-])s3)c2cc1C,13µM*,i,10%,/
CC12CCC(=O)N1C(C(=O)Nc1nc(-c3ccccc3Cl)cs1)CS2 (stereo unspecified),10µM*,i,7%,i
c1ccc(Sc2nc(N3CCCCC3)nc(N3CCCCC3)n2)nc1,16µM*,i,-1%,i
COc1ccc(Cn2c(C(=O)O)c(CNCCc3cc(OC)ccc3OC)c3ccc(C)cc32)cc1,4%,i,/,28µM*
COc1cc(OC)c(C2CC(=O)N3CN(c4ccccc4)CSC3=C2C#N)cc1OC (stereo unspecified),10%,i,7%,?
C=CCN(CC=C)C(=S)NC(=O)c1ccc(-c2ccccc2)cc1,13µM*,i,?,/
COc1cccc(CN[C@@H]2CC[C@@]34CCCN3C(=O)CCC[C@H]4C2)c1,/,/,/,i
COCCNC(=S)N1CCN(c2nc(-c3ccccc3)cs2)CC1,29%,i,-4%,i
CN(CC(=O)Nc1cccc(F)c1)C(=O)/C=C/c1cc(Br)ccc1OC(F)F,20µM*,i,4%,i
COc1cccc(Cn2c(=O)cc(C)c3c(C)nn(-c4ccc(C)cc4)c32)c1,25%,i,/,i
SMILES,TDP-43 yeast inh,Abeta rescue,aSyn rescue,FUS suppressor
COC(=O)c1cc(NC(=O)NC2CCCCN(Cc3cccc(Cl)c3)C2=O)cc(C(=O)OC)c1 (stereo unspecified),/,/,/,i
O=S(=O)(NCCc1csc(-c2ccccc2)n1)c1ccc2c(c1)OCCO2,20µM*,i,9%,i
CC(=O)c1cccc(NC(=O)N(c2ccccc2)c2ccccc2)c1,16µM*,i,12%,i
COc1ccc(CCNC(=O)c2ccc3c(c2)N(Cc2cccc(C)c2)C(=O)c2ccccc2S3(=O)=O)cc1OC,-1%,i,/,?
O=C(Nc1cccc2c1[nH]c1ccccc12)C(F)(F)F,14µM*,i,0%,i
COC(=O)[C@]12C[C@H](CC(=O)NCc3ccc(C)o3)C(=O)N(Cc3ccccc3)C1=C[C@H](COCc1ccccc1)O[C@@H]2C,/,/,/,35µM*
Cc1cccc(CCNC(=O)c2cnc3c(C)cccn3c2=O)c1,28µM*,i,/,i
O=C(NCc1ccc(Cl)cc1)c1cc(-c2cccs2)on1,-15%,i,5%,i
COC1=C(Nc2ccc(O)cc2)C(=O)c2ccccc2C1=O,?,i,-12%,i
CCCC(=O)N1CCC1(C)C(=O)Nc1ccc(C)c(C)c1 (stereo unspecified),5%,i,13%,i
O=C1c2ccccc2S(=O)(=O)c2cc(C(=O)N3CCN(c4ccc(Cl)cn4)CC3)ccc21,20µM*,i,6%,i
CCOC(=O)N1CCN(C(=O)c2nn(C)c3c2CSc2ccccc2-3)CC1,35µM*,i,2%,i
OC[C@@H]1CN(Cc2ccc(F)cc2)C[C@H](n2cnc3c(N4CCN(c5ccccc5)CC4)ncnc32)O1,26%,i,?,?
Cc1nc(NCC(=O)c2c[nH]c3ccccc23)sc1C,/,/,-3%,/
COc1ccc2c(c1)CCCN2C(=O)C1CCCN(S(=O)(=O)c2ccccc2)C1 (stereo unspecified),/,/,/,i
